Data reported in PubChem BioAssay AID588689 (Southern Research Specialized Biocontainment Screening …, 2011).
Out of some 340,000 compounds screened, about 1,000 (0.29%) were called active. No stated cut-off is given here; in the data, inconclusive means inhibition above about 29% without an active follow-up result; inactive means below that. These entries were drawn from the full list. Results with a measured potency or affinity are listed apart.

Molecular target: Genome polyprotein (Dengue virus type 2 (strain 16681-PDK53)) (UniProt P29991)
Sequence (P29991 whole entry, looked up): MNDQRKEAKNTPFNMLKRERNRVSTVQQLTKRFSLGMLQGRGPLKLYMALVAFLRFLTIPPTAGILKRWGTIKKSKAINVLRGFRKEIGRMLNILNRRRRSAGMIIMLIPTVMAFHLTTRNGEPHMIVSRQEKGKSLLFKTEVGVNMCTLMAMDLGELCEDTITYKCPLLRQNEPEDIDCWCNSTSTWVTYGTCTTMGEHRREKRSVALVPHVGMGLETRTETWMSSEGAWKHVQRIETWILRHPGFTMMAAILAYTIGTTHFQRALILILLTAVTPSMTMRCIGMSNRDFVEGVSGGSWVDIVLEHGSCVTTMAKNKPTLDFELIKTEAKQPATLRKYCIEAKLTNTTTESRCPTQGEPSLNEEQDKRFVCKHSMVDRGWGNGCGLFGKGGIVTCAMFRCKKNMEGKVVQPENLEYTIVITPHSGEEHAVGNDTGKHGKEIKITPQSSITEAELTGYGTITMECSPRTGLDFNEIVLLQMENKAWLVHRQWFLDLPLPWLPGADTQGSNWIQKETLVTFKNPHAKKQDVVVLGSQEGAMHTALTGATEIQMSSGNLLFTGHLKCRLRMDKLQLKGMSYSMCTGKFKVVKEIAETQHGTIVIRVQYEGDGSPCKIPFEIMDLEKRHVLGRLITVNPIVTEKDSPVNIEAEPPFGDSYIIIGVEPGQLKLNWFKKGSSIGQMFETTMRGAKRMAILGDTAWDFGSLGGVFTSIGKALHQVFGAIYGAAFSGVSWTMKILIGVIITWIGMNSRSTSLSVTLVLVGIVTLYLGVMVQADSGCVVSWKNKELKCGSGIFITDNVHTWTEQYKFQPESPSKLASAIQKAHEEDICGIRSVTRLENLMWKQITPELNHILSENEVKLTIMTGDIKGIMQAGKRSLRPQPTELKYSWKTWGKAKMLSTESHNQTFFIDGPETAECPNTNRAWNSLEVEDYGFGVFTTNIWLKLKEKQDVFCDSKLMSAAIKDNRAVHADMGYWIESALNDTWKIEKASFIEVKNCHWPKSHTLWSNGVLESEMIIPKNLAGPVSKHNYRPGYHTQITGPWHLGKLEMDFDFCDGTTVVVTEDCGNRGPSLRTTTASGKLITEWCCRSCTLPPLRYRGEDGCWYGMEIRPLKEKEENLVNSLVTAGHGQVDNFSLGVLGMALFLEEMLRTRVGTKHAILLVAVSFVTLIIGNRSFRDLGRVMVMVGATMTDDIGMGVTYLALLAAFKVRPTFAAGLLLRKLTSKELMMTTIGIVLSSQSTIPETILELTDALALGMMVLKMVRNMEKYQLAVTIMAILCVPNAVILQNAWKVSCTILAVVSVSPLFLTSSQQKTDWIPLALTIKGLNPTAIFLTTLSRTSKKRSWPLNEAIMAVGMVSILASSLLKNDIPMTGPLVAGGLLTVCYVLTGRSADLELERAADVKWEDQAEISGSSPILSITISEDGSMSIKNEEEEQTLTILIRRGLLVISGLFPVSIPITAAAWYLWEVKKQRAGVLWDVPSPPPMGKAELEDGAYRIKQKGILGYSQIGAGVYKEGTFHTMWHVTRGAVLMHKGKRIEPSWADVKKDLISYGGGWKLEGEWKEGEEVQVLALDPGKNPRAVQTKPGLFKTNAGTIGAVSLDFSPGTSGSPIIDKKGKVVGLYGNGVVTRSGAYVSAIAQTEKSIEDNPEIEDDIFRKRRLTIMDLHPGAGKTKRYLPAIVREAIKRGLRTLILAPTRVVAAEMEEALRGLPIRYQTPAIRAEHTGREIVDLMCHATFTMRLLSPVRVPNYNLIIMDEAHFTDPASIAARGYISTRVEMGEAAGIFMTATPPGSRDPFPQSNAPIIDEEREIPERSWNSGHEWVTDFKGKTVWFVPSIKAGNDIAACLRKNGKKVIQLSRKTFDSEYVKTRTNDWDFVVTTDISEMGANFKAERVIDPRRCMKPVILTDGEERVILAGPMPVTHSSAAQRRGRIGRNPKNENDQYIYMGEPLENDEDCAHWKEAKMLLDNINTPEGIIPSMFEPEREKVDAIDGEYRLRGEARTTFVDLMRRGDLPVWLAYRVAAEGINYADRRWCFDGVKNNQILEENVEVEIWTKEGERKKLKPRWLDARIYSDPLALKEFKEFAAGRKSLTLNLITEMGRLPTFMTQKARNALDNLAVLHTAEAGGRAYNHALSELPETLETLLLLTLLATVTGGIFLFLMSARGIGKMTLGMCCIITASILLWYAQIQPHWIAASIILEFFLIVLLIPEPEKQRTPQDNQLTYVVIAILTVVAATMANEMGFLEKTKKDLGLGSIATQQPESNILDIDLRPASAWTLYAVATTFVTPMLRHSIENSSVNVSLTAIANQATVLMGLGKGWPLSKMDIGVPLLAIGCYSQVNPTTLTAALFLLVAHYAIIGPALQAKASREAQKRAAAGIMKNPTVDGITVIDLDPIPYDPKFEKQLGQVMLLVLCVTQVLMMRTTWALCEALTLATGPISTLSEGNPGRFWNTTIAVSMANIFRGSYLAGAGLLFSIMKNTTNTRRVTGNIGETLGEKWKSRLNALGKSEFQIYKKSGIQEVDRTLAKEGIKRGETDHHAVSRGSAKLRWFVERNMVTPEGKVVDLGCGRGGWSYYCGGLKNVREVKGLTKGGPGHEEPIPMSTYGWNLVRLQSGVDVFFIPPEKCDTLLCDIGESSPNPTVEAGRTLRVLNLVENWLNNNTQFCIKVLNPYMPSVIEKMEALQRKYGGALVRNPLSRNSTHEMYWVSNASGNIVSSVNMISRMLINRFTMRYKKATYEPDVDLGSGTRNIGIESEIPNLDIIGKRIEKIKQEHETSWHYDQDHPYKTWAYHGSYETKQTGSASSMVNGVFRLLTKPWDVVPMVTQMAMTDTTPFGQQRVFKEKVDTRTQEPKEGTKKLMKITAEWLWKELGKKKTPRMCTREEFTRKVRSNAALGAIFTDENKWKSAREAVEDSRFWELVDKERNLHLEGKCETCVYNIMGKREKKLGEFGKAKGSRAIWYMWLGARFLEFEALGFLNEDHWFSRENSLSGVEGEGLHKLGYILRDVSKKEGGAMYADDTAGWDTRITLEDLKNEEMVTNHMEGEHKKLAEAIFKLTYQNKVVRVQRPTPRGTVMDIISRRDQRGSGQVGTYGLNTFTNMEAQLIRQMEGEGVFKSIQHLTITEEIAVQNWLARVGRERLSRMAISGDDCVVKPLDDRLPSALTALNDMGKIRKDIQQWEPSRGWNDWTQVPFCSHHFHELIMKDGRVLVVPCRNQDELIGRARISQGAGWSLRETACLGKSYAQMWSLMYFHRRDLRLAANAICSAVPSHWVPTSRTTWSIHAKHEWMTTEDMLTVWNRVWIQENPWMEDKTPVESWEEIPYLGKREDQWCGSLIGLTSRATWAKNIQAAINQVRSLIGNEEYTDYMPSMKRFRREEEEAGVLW
Assay: Dengue-2 NS5 methyltransferase inhibitors, primary screen, biochemical, confirmation dose response (AID 588689)
Settings: Dengue-2 NS5 methyltransferase capping enzyme assay, at 25 µM, stronger effect = higher value
[1] = measured here: pilot screen replicate inhibition

## COc1cccc(O)c1CN1CCC(n2nccc2NC(=O)c2ccc3c(c2)OCO3)CC1
  inhibition: -3.24% (inactive)

## CCCCSc1n[nH]c(N)n1
  inhibition: -2.73% (inactive)

## COc1cccc(NC(=O)Cc2nnc(SCC(=O)NC3=NCCS3)n2C)c1
  inhibition: -1.78% (inactive)

## CCOc1cc(C(=O)N2CCN=C2SC)cc(OCC)c1OCC
  inhibition: -0.73% (inactive)

## CCCCCCN1C[C@H](n2cc(C3CC3)nn2)[C@@H](O)C[C@@H]1c1ccc(C)cc1
  inhibition: 0% (inactive)

## COc1ccc(NC2=NCCC(=O)N2Cc2cccs2)cc1
  inhibition: 3.14% (inactive)

## OCC(CO)(CO)N=Cc1c(O)ccc2ccccc12
  inhibition: 24.8% (inactive)

## CN(C)/N=C/c1c(O)ccc2ccccc12
  inhibition: 10.4% (inactive)

## COc1ccc(NC(=O)/C=C/c2ccccc2)c([N+](=O)[O-])c1
  inhibition: -2.2% (inactive)

## CC(=O)N1c2ccccc2NC2=C(C(=O)CCC2)C1c1ccco1 (configuration not stated)
  inhibition: 9.11% (inactive)

## O/N=C/c1cc(Br)ccc1OCc1ccc(F)cc1
  inhibition: -7.14% (inactive)

## O=C(O)CCN1C(=O)/C(=C\c2ccc(OCc3ccccc3)c(OCc3ccccc3)c2)SC1=S
  inhibition: 8.45% (inactive)

## CCn1c(C)cc(/C=C2/SC(=S)N(CC(=O)O)C2=O)c1C
  inhibition: -89.8% (inactive)

## O=[N+]([O-])c1ccc(COc2ccc(Br)cc2CN2CCOCC2)cc1
  inhibition: -3.16% (inactive)

## Cn1cccc1/C=C1\SC(=S)N(CC(=O)O)C1=O
  inhibition: -7.69% (inactive)

## Cn1cccc1/C=C1/SC(=S)N(CC(=O)O)C1=O
  inhibition: 3.63% (inactive)

## O=C1CCc2cc(S(=O)(=O)Nc3ccccc3)cc3c2N1CCC3
  inhibition: -5.11% (inactive)

## CCOc1cccc(N2CCN(CCNC(=O)Nc3ccc(C)cc3)CC2)c1C
  inhibition: -3.11% (inactive)

## CC(C)N(C(=O)[C@H]1C[C@H](CC(=O)NCc2ccco2)C(=O)N2CCc3c([nH]c4cc(CCC(=O)N(C)C)ccc34)[C@]12C)C(C)C
  inhibition: -2.31% (inactive)
[1]
  inhibition: 1.51%

## Cc1ccc(-c2nnn(CC(=O)N(c3ccccc3F)C(C(=O)NC3CCCC3)c3ccncc3)n2)o1 (configuration not stated)
  inhibition: 5.7% (inactive)

## COC(=O)c1cc(COC(=O)c2nc3nccc(C)n3n2)oc1C
  inhibition: 0% (inactive)

## Clc1ccc(-c2csc(-c3ccno3)n2)cc1
  inhibition: -5.36% (inactive)

## O=[N+]([O-])c1ccc(NCCCN2CCOCC2)c([N+](=O)[O-])c1
  inhibition: -5.47% (inactive)

## COc1ccc(CC(=O)Nc2ccc(S(=O)(=O)Nc3cc(OC)nc(OC)n3)cc2)cc1
  inhibition: 23.3% (inactive)

## O=C(O)CCCC(=O)N1CCc2cc(S(=O)(=O)N3CCc4ccccc43)ccc21
  inhibition: -4.13% (inactive)

## O=C1CCCCC1(O)Cc1ccc2c(c1)OCO2 (configuration not stated)
  inhibition: -3.89% (inactive)

## O=c1cc(-c2ccccc2)oc2cccc(O)c12
  inhibition: -5.07% (inactive)

## O=c1cc(-c2ccccc2)oc2cc(O)cc(O)c12
  inhibition: -12.6% (inactive)

## CC(=O)c1cc2c(cc1NC(=O)Cc1ccsc1)OCO2
  inhibition: -0.37% (inactive)

## O=C(C1CC(c2cccc(Br)c2)=NO1)N1CCc2ccccc2C1 (configuration not stated)
  inhibition: -3.92% (inactive)

## Cc1cccc(OCCn2nc(C(=O)O)c3ccccc3c2=O)c1
  inhibition: 2.68% (inactive)

## O=C(O)c1cccc([N+](=O)[O-])c1C(=O)Nc1cccc2ccccc12
  inhibition: -2.72% (inactive)

## O=C(Nc1cccc2ccccc12)c1cccc([N+](=O)[O-])c1
  inhibition: -4.08% (inactive)

## COc1cc(CN=Cc2c(O)n(Cc3ccccc3)c(=S)[nH]c2=O)cc(OC)c1
  inhibition: 10.8% (inactive)

## COc1c(O)ccc(/C=N\NC(=O)c2ccc3c(c2)OCO3)c1[N+](=O)[O-]
  inhibition: 12.7% (inactive)

## COc1c(O)ccc(/C=N/NC(=O)c2ccc3c(c2)OCCO3)c1[N+](=O)[O-]
  inhibition: 2.38% (inactive)

## O=C(c1cc(-c2ccncc2)nc2ccc(Cl)cc12)N1CCN(C(=O)C2CCCO2)CC1 (configuration not stated)
  inhibition: -1.35% (inactive)

## COC1=CC(=O)C=C(OC)C1=O
  inhibition: -8.21% (inactive)

## CC/C=C\C/C=C\C/C=C\CCCCCCCC(=O)O
  inhibition: 2.2% (inactive)

## CN(CC(=O)Nc1ccccc1Cl)C(=O)CSc1nnc(-c2ccco2)o1
  inhibition: -1.47% (inactive)

## CN1CCN(NC(=O)c2cc(S(=O)(=O)N3CCOCC3)c(Cl)cc2Cl)CC1
  inhibition: 1.45% (inactive)

## O=C(NC(C(=O)c1ccccc1)N1CCOCC1)c1cccs1 (configuration not stated)
  inhibition: -6.21% (inactive)

## CCCCN1C(=O)N(CCc2ccc(F)cc2)S(=O)(=O)c2cc(C(F)(F)F)ccc21
  inhibition: -0.33% (inactive)
[1]
  inhibition: 1.51%

## COc1ccc2nc3ccccc3nc2c1N
  inhibition: 40.2% (inactive)

## Cc1cccc2nc3ccccc3nc12
  inhibition: -0.76% (inactive)
